Sm TGR inh: inhibitors of Schistosoma mansoni thioredoxin glutathione reductase. purified TGR, DTNB reduction, TNB absorbance 405 nm. Potency, µM (series often up to 114 µM), for inactives: at the top dose activity change, negative = inhibition, most hits filed as inhibitors. actives 3% (n = 360,000). AID 485364; also: potency is read from the fitted curve at half-maximal effect; % is scaled to controls: 0 for no effect and ±100 for the full control effect; nearly all actives have a fitted effect of over 60% in size
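TGR 20 nM + NADPH 100 uM (dispensed conc.), cpd preinc 15 min RT; start with NADPH (500 uM addition) then DTNB (15 mM addition). Kinetic TNB absorbance, 405 nm filter. Four-parameter Hill fit across titration.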
Pf growth 48h: inhibits P. falciparum growth in the first generation, 48 h; P. falciparum luciferase growth in erythrocytes, 48 h; Potency, µM (highest dose often 28.7 µM), for inactives: at the highest dose activity change, negative = inhibition, hits mostly inhibitors; actives 5.9% (n = 310,000); also: potency is read from the fitted curve at half-maximal effect; % is scaled to controls: 0 for no effect and ±100 for the full control effect
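Luminescence readout; reporter = integrated firefly luciferase in P. falciparum. RBC culture at 2% hematocrit, 0.1% parasitemia final, 37 C/5% CO2; decreased signal taken as growth inhibition.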
CHX counter: counter-screen for Shiga toxin inhibitors: cycloheximide protein synthesis inhibition. cell reporter, cycloheximide protein synthesis inhibition counterscreen. max response, %. actives 12% (n = 300,000); in the data active = max response mostly above about 13%, no sharp cut-off; inactive = mostly below about 14%; also: read at 38.3 µM for the half of the compounds with a filed dose; 0% is about no effect
Shiga inhibitor: blocks Shiga toxin action in Vero cells | Vero cells, Shiga toxin protein synthesis inhibition reporter | inhibition, % at 38.7 µM | actives 9.2% (n = 290,000); in the data active = inhibition mostly above about 28%, no sharp cut-off; inactive = mostly below about 43%; also: 0% is about no effect
Pf growth 96h: inhibits malaria parasite growth, 96 h | Potency, µM (series often up to 28.7 µM), for the others: at the highest dose activity change, negative = inhibition, usual class: inhibitors | AID 504834 | P. falciparum luciferase reporter growth, 96 h | actives 6.9% (n = 320,000); also: potency is read from the fitted curve at half-maximal effect; % is scaled to controls: 0 for no effect and ±100 for the full control effect
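Infected RBCs, 2% Hct / 0.05% parasitemia final; luciferase-reporter P. falciparum; cpd 96 h, 37 C, 5% CO2; luciferase detection reagent; luminescence.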
NS1 inh: influenza NS1 inhibition; Potency, µM (titrated, usually from 46.1 µM), for the others: at the top dose activity, positive = more growth; actives 0.4% (n = 270,000); AID 2326; calls by dose curve; also: potency is read from the fitted curve at half-maximal effect; actives are rising curves; nearly all actives have a fitted effect of over 50% in size
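S. cerevisiae expressing influenza A NS1, grown in glucose, washed, then diluted 1:100 into pH 6.0 -URA galactose medium with 23 nl compound. Growth recovery read as OD600; NS1-free strain serves as control.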
* = called active by the depositor; i = inactive; ? = inconclusive; · = no result given; [ ] = dose if it differs, or a comment. Only some compounds are listed: those with a hit (about 21% of all), similar ones and a draw of the others. Unless noted, calls follow the shape of the dose curve; as a rule, active = well fitted curve in the direction sought with a large enough effect; inconclusive = small, poorly fitted or top-dose-only effect, or another doubt; inactive = no such curve, though single readings can be large; an effect the other way counts as inactive or inconclusive.

SMILES | Sm TGR inh | Pf growth 48h | CHX counter | Shiga inhibitor | Pf growth 96h | NS1 inh
Cc1ccc(Cc2nc3ccccc3nc2SCC(=O)NCc2ccc(F)cc2)cc1 | 2% | · | · | · | · | ·
COC(=O)c1ccc(-c2noc(CN(C)CCC3CCCCO3)n2)cc1 (stereo unspecified) | 0.1µM* | -29% | 16* | 31 | ? | -49%
CC(C)C(=O)Nc1cccc(NC(=S)NC(=O)c2ccc(Cl)cc2)c1 | -28% | 27% | 65* | 67* | 6% | 16%
COC(=O)[C@@]1(Cc2ccc(OC)cc2)[C@H]2c3cc(C(=O)N(C)C)n(Cc4ccc(OC(F)(F)F)cc4)c3C[C@H]2CN1C(=O)c1ccccc1 | -14% | ? | -2 | -14 | 3.3µM* | ?
COc1cccc(CNC(=O)CCCn2ncn3c(cc4occc43)c2=O)c1OC | -1% | · | · | · | · | ·
Nc1nc(SCc2ccccc2[N+](=O)[O-])c2[nH]cnc2n1 | · | · | · | · | · | 0%
CCCn1c(CCC(=O)Nc2ccccc2Cc2ccccc2)nc2cc(S(=O)(=O)N3CCOCC3)ccc21 | -3% | · | -2 | -13 | 2.3µM* | 6%
c1ccc(C2=NN(c3ccccc3)CC2)cc1 | 5µM* | 148% | 61* | 114* | 137% | -5%
Cc1cccc(C)c1OCC(=O)OCC(=O)Nc1ccc(Cl)cn1 | 7% | 16% | · | · | -20% | ·
O=c1c(-c2ccc(Br)cc2)[n+]([O-])c2ccccc2n1OCc1ccccc1 | -5% | 12% | -3 | 19 | 10% | -3%
Cc1cc(C)c2c(N)c(C(=O)N/N=C/c3cccnc3)sc2n1 | 0% | 8% | 43* | 43 | -3% | -10%
CCC(=O)Oc1ccc2ccccc2c1CNC(=O)c1ccccc1 | -3% | ? | 7 | -3 | 9.3µM* | -22%
COC(=O)c1ccccc1NC(=O)C(=O)NCc1ccncc1 | · | -7% | -2 | 3 | ? | 0%
COCCNc1oc(-c2ccccc2)nc1S(=O)(=O)c1ccc(Br)cc1 | 7% | · | · | · | · | ·
Cc1c(C(=O)N/N=C/c2ccc(-c3ccccc3[N+](=O)[O-])o2)sc(N)c1C#N | -13% | 26% | 18* | -6 | ? | -18%
CCCCNC(=O)Nc1ccc(Br)cn1 | 4% | 47% | 36* | 31* | 43% | -82%
O=C(/C=C/c1ccc2c(c1)OCO2)Nc1c(C(=O)O)[nH]c2ccccc12 | -9% | 8% | 50* | 55* | i | 20%
CN(CC(=O)Nc1ccc(F)cc1)C(=O)C1CCCC1 | 0% | -9% | · | · | 19% | ·
CC(c1ccon1)N(C)C(=O)CCc1nnc(C2(c3ccc(Cl)cc3)CCC2)o1 (stereo unspecified) | 4% | -8% | 21* | 48* | -14% | -5%
COc1ccc(C)cc1N(CC(=O)NCCSCc1cccc(Cl)c1)S(C)(=O)=O | 3% | 0% | 4 | · | 12µM* | -9%
CC(C)(C)NC(=O)c1ccc2nc(CCc3ccccc3)oc2c1 | 6% | · | · | · | · | ·
O=C1C=C(Nc2nc(C(=O)O)cc(=O)[nH]2)c2ccccc2C1=O | · | · | · | · | · | -2%
CCC1=C(c2ccc(C)cc2)S(=O)(=O)N=C1N1CCC(C(=O)NCCc2ccc(Cl)cc2)CC1 | -4% | · | · | · | · | ·
CCOC(=O)C1=C(CC)OC(N)=C(C#N)C1c1cccs1 (stereo unspecified) | -27% | -19% | 5 | -11 | · | 2%
c1ccc2oc(Cc3ccc(Cc4nc5ccccc5o4)cc3)nc2c1 | -12% | -26% | -3 | 14 | 13µM* | 2%
SMILES | Sm TGR inh | Pf growth 48h | CHX counter | Shiga inhibitor | Pf growth 96h | NS1 inh
CC(CNS(=O)(=O)c1ccc2c(c1)CC(=O)N2C)c1ccccc1 (stereo unspecified) | 0% | 9.3µM* | 2 | -7 | 10µM* | 21%
CC(=O)C1=C(O)C(=O)N(Cc2ccccc2)C1c1ccc([N+](=O)[O-])cc1 (stereo unspecified) | -2% | 3% | -5 | -15 | 5% | 4%
CC1(C(=O)N/N=C/c2ccccc2)CC1(Br)Br (stereo unspecified) | 3%[57.1 µM] | 35% | 18 | 16 | ? | 2%
CC(=O)c1ccc(NC(=O)c2cc3c([nH]c2=O)CC(c2ccccc2)CC3=O)cc1 (stereo unspecified) | -9% | · | · | · | · | ·
CS(=O)(=O)NN1C(=O)c2ccccc2NC1c1ccccc1 (stereo unspecified) | -2% | 8% | 25* | 34* | ? | ·
O=C(Nc1ccccc1C(F)(F)F)n1ncc2cc(Cl)ccc21 | 36% | · | · | · | · | ·
Nc1ccc2nc3c(=O)n(CCc4ccccc4)c(=O)[nH]c3nc2c1 | ? | -14% | 1 | 19 | -23% | 0%
Cc1ccc(S(=O)(=O)Nc2ccc(S(=O)(=O)Nc3nccs3)cc2)c([N+](=O)[O-])c1 | 0% | 4% | -1 | -3 | 2.9µM* | -17%
O=c1cc(C(F)(F)F)[nH]c(=S)n1-c1ccccc1 | 22µM* | 7% | 1 | -2 | 3% | 3%
COc1ccc(OC)c(NC(=O)c2cnc(Nc3ccccc3OC)c3ccccc23)c1 | 0% | 10µM* | -5 | -3 | 17% | 17%
COC(=O)C(CCSC)NC(=O)c1c(C)oc2ncn(CC(C)C)c(=O)c12 (stereo unspecified) | 4% | · | · | · | · | ·
CC(=O)Nc1ccc(S(=O)(=O)N2CCSC2C(=O)O)cc1 (stereo unspecified) | 1% | · | -1 | -6 | 12µM* | 5%
Nc1nc(SCC(=O)O)[nH]c(=O)c1N | · | · | · | · | · | -3%

Source: PubChem (National Center for Advancing Translational Sciences (NCATS))
